Experimental findings from PubChem BioAssay (NCATS) are described below.

Each structure is given as a SMILES string.

A short description of this assay: qHTS profiling of the MIPE4 collection as inhibitors of Plasmodium falciparum (HB3) proliferation (AID 743347).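 Further: plate controls were DMSO vehicle wells for no effect and artemisinin wells for full effect.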 As to conditions: P. falciparum HB3 in erythrocytes, SYBR Green DNA, 72 h; at 28.5 µM (top of the series). The procedure, abridged: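 Parasite DNA was quantified by SYBR Green I fluorescence (ex 485, em 535 nm) after overnight lysis in saponin/Triton buffer at room temperature. Cultures at 0.3% parasitemia and 2.5% hematocrit were first exposed to compound for 72 h at 37 C; signals were normalised to artemisinin (0.29 uM) and vehicle wells.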
For orientation: Quantitative high-throughput screening tests each substance at several concentrations.
With `CC(=O)OCC1=C(C(=O)O)N2C(=O)[C@@H](N)[C@@H]2SC1`, the growth, % of control stood at 97.3%.
The same measure for `CC(=CCCC1=CCC(C2=CC(=O)OC2O)OC1O)CCC1=C(C)CCCC1(C)C` (centres undefined): 36%; for `COc1ccc(CC2NCCc3cc(OC)c(OC)cc32)cc1OC` (centres undefined): 90.4%.
The result for `C[C@]12Cc3cn[nH]c3C[C@@H]1CC[C@@H]1[C@H]2CC[C@@]2(C)[C@H]1CC[C@]2(C)O` reads 47.2%; that for `O=[N+]([O-])c1ncc[nH]1`, 81.7%.
The same measure for `CCC(=O)OC1CCC2C3CCC4=CC(=O)CC[C@@]4(C)C3CC[C@]12C` (some centres undefined): 94.7%; for `COCC1(CO)C(=O)C2CCN1CC2` (centres undefined): 87.2%; for `COC1=CC(C)=C[C@@H](C)[C@@H](O)[C@@H](C)CC(C)=CC=C[C@H](OC)[C@H]([C@@H](C)[C@@H](O)[C@H](C)[C@@]2(O)C[C@@H](O)[C@H](C)[C@@H](C(C)C)O2)OC1=O`: 8.98%.
With `C[C@@H]1O[C@@H](O[C@@H]2C=C3CC[C@@H]4[C@@H](CC[C@]5(C)[C@H](c6ccc(=O)oc6)CC[C@@]45O)[C@@]3(C)CC2)[C@H](O)[C@H](O)[C@H]1O`, the growth, % of control amounted to 94.5%.
The same measure for `CC1(N2CCC(n3c([C@@H]4CCCNC4)nc4ccccc43)CC2)CCCCCCC1`: 6.13%; for `Clc1ccccc1C(c1ccccc1)(c1ccccc1)n1cccn1`: 6.73%; for `C[C@]12CC[C@H](O)CC1=CC[C@H]1[C@H]3CCC(=O)[C@@]3(C)CC[C@@H]12`: 98.3%.
The result for `C[C@]12CC[C@@H]3[C@@H](CCC4=CC(=O)CC[C@@H]43)[C@@H]1CC[C@@H]2OC(=O)CCc1ccccc1` reads 90.8%.
As to `CCN1C[C@]2(OC(=O)c3ccccc3NC(C)=O)CC[C@H](OC)[C@@]34[C@H]5CC6[C@@H](OC)C[C@](O)(C(C[C@@H]23)[C@@H]14)[C@@]5(O)[C@@H]6OC`, the growth, % of control is 85.8%.
